Inconclusive results are not listed. Calls of active or inactive are those of the source. Calls come from the whole dose curve; as a rule, active = well fitted inhibition curve with a large enough effect; inconclusive = small, poorly fitted or top-dose-only effect; inactive = no such curve, though single readings can be large or run the other way.

Experiment [1] can be described thus: qHTS assay for measurement of the activity of small molecule inhibitors on Zika virus induced Caspase-3 activity in human iPSC derived neural progenitor cells (hNPCs) (AID 1224857). Note: nearly all actives have a fitted effect of over 65% in size. In a few lines: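 Caspase-3/7 induction by a 6-hour ZIKV infection was quantified with a luminescent Caspase-Glo 3/7 reagent incubated 30 minutes at room temperature. Compounds were preincubated with hNPCs for 1 hour; inhibition was calculated against uninfected and infected control wells.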

Experiment [2] is described as follows: qHTS assay for measurement of the activity of small molecule inhibitors on Zika virus induced Caspase-3 activity in human astrocytoma cells (AID 1224859). A digest of the protocol: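 In SNB-19 cells plated at 250 cells/well and grown 16-20 h, compounds were applied 1 h before ZIKV (2 FFU/cell). Six hours later caspase-3/7 luminescence was recorded.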
The nature of experiment [3]: qHTS Screen of the MIPE 4.0 Collection Against Ewings Sarcoma (RDES) (AID 1259252). Note: nearly all actives have a fitted effect of over 35% in size. Note: potency is the fitted concentration of half-maximal effect. A digest of the protocol: (§1)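 Compound titrations go onto adherent log-phase cells 4 h after seeding, incubate 48 h at 37C, then CellTiter-Glo luminescence reports viability relative to DMSO and cell-free controls.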
The nature of experiment [4]: qHTS Screen of the MIPE 4.0 Collection Against Ewings Sarcoma (TC71) (AID 1259253). Note: nearly all actives have a fitted effect of over 40% in size. Note: potency is the fitted concentration of half-maximal effect. In a few lines: as §1
Experiment [5] is described as follows: qHTS Screen of the MIPE 4.0 Collection Against Ewings Sarcoma (EW8) (AID 1259255). Note: nearly all actives have a fitted effect of over 35% in size. Note: potency is the fitted concentration of half-maximal effect. A digest of the protocol:
as §1

Experiment [6] can be described thus: qHTS Screen of the MIPE 4.0 Collection Against Ewings Sarcoma (TC32) (AID 1259256). Note: nearly all actives have a fitted effect of over 45% in size. Note: potency is the fitted concentration of half-maximal effect. In a few lines:
as §1

In the case of `CCNC(=O)Nc1ccc2ncc(Nc3ccc(C)cc3)nc2n1`, the Potency result in experiment [1] and in experiment [2] was “inactive” throughout. Also, the Potency was 0.332 µM (active) in experiment [3], 2.96 µM (active) in experiment [4], 2.96 µM (active) in experiment [5] and 1.32 µM (active) in experiment [6].

Take `O=C(O)CCCc1c[nH]c2ccccc12`: the Potency entry in experiment [1], in experiment [2], in experiment [3], in experiment [4], in experiment [5] and in experiment [6] was “inactive” each time.

Consider `Cc1cc(CN2CCN(c3c(Br)cnc4nc(-c5ccc(N6CCN(C)CC6)cc5)[nH]c34)CC2)no1`, for which the Potency entry in experiment [1] and in experiment [2] was “inactive” each time. For the same compound, the Potency was 14.8 µM (active) in experiment [3], 18.7 µM (active) in experiment [4], 0.935 µM (active) in experiment [5] and 1.18 µM (active) in experiment [6].

For `CNC(=O)c1nn(C)c2c1C(C)(C)Cc1cnc(Nc3ccc(N4CCN(C)CC4)cc3)nc1-2`, the Potency entry in experiment [1] and in experiment [2] was “inactive” throughout. The Potency is 1.66 µM (active) in experiment [3], 1.87 µM (active) in experiment [4], 2.96 µM (active) in experiment [5] and 2.35 µM (active) in experiment [6].

With `Cc1ccc2nc(NC(=O)CSc3nc4c(c(=O)n3-c3ccccc3)SCC4)sc2c1`, the Potency entry in experiment [1] and in experiment [2] was “inactive” throughout. Besides, the Potency was 18.7 µM (active) in experiment [3], 20.9 µM (active) in experiment [4], 16.6 µM (active) in experiment [5] and 16.6 µM (active) in experiment [6].

For `CC(C)c1cc(C(=O)N2Cc3ccc(CN4CCN(C)CC4)cc3C2)c(O)cc1O`, the Potency entry in experiment [1] and in experiment [2] was “inactive” each time. Moreover, the Potency in experiment [3] was 0.469 µM (active); in experiment [4], 0.235 µM (active); in experiment [5], 0.372 µM (active); in experiment [6], 0.209 µM (active).

Take `CC(C)c1nn(-c2c(Cl)cccc2Cl)c2nc(Cc3ccc(OCCO)cc3)[nH]c(=O)c12`: the Potency result in experiment [1] and in experiment [2] was “inactive” throughout. Also, the Potency is 0.187 µM (active) in experiment [3], 0.132 µM (active) in experiment [4], 0.148 µM (active) in experiment [5] and 0.105 µM (active) in experiment [6].

As to `NC1(Cc2ccc(Cl)cc2)CCN(c2ncnc3[nH]ccc23)CC1`, the Potency entry in experiment [1] and in experiment [2] was “inactive” in each case. For the same compound, the Potency in experiment [3] was 16.6 µM (active); in experiment [4], 18.7 µM (active); in experiment [5], 16.6 µM (active); in experiment [6], 16.6 µM (active).

With `Cc1ccc(C(=O)Nc2cccc(C(F)(F)F)c2)cc1-c1ccc2nc(NCCN3CCOCC3)ncc2c1`, the Potency entry in experiment [1] and in experiment [2] was “inactive” each time. The Potency is 14.8 µM (active) in experiment [3], 14.8 µM (active) in experiment [4], 14.8 µM (active) in experiment [5] and 11.8 µM (active) in experiment [6].

On to `COc1cccc(Nc2c(C(N)=O)cnc3c(C)cc(S(=O)(=O)c4cccc(C(=O)N(C)C)c4)cc23)c1`, for which the Potency result in experiment [1], in experiment [2], in experiment [3], in experiment [4], in experiment [5] and in experiment [6] was “inactive” each time.

For `Nc1nc(NCCNc2ncc(-n3ccnc3)c(-c3ccc(Cl)cc3Cl)n2)ccc1[N+](=O)[O-]`, the Potency result in experiment [1], in experiment [2], in experiment [4] and in experiment [5] was “inactive” in each case. In addition, the results for the Potency in experiment [3] and in experiment [6] were 0.833 µM (active) and 9.35 µM (active), respectively.

Take `O=C(Nc1ncc(-c2cc(C(F)F)nn2-c2c(Cl)cccc2Cl)s1)C1CC1`: the Potency entry in experiment [1] and in experiment [2] was “inactive” each time. The Potency is 0.418 µM (active) in experiment [3], 0.743 µM (active) in experiment [4], 0.469 µM (active) in experiment [5] and 0.469 µM (active) in experiment [6].

For `COc1ccc(-c2cc3c(C)nc(N)nc3n(C3CCC(OCCO)CC3)c2=O)cn1` (stereo unspecified), the Potency entry in experiment [1] and in experiment [2] was “inactive” in each case. The Potency in experiment [3] is 0.118 µM (active); in experiment [4], 0.0743 µM (active); in experiment [5], 0.0662 µM (active); in experiment [6] it was 0.0264 µM (active).

Turning to `CC1(C)O[C@@H]2C[C@@H]3[C@H]4C[C@@H](F)C5=CC(=O)C=C[C@]5(C)[C@@]4(F)[C@@H](O)C[C@]3(C)[C@]2(C(=O)CO)O1`, the Potency result in experiment [1], in experiment [2], in experiment [3], in experiment [4], in experiment [5] and in experiment [6] was “inactive” each time.

As to `CC(C)Nc1cc(C(F)(F)F)cc2nc(NC(=O)c3cccnc3)nn12`, the Potency result in experiment [1], in experiment [2], in experiment [5] and in experiment [6] was “inactive” each time. The figures for the Potency in experiment [3] and in experiment [4] were 11.8 µM (active) and 13.2 µM (active), respectively.

For `Cc1coc2c1C(=O)C(=O)c1c-2ccc2c1CCCC2(C)C`, the Potency result in experiment [1], in experiment [2], in experiment [3], in experiment [4] and in experiment [5] was “inactive” throughout. Further, the Potency in experiment [6] is 0.0037 µM (active).

On to `Cn1c(CNc2ccc(C(=N)N)cc2)nc2cc(C(=O)N(CCC(=O)O)c3ccccn3)ccc21`, for which the Potency result in experiment [1], in experiment [2], in experiment [3], in experiment [4], in experiment [5] and in experiment [6] was “inactive” each time.

For the compound `CCn1nnc2c(N3CCOCC3)nc(-c3ccc(NC(=O)Nc4ccc(C(=O)N5CCN(C)CC5)cc4)cc3)nc21`, the Potency result in experiment [1] and in experiment [2] was “inactive” in each case. The Potency in experiment [3] is 0.0148 µM (active); in experiment [4], 0.0418 µM (active); in experiment [5], 0.0066 µM (active); in experiment [6], 0.0074 µM (active).

In the case of `CN1CCN(c2ccc3nc(-c4c(N)c5c(F)cccc5[nH]c4=O)[nH]c3c2)CC1`, the Potency result in experiment [1] and in experiment [2] was “inactive” throughout. Further, the Potency in experiment [3] was 14.8 µM (active); in experiment [4], 11.8 µM (active); in experiment [5] it was 5.9 µM (active); in experiment [6] it was 14.8 µM (active).

Regarding `CNC(=O)c1ccc(-c2cnc3ncc(Cc4ccc5ncccc5c4)n3n2)cc1F`, the Potency entry in experiment [1], in experiment [2], in experiment [3], in experiment [4], in experiment [5] and in experiment [6] was “inactive” throughout.

Regarding `Cc1ccc(CN2CCNCC2)cc1NC(=O)CNc1ccc(F)c(F)c1`, the Potency result in experiment [1] and in experiment [2] was “inactive” in each case. The Potency was 6.62 µM (active) in experiment [3], 5.26 µM (active) in experiment [4], 26.4 µM (active) in experiment [5] and 13.2 µM (active) in experiment [6].

Values taken from PubChem BioAssay (NCATS).
